# Results taken from PubChem BioAssay AID602281 (The Scripps Research Institute Molecular Screening Center, 2012).
# Among all 360,000 compounds or so, about 2,900 (0.81%) were called active. Many of the other results were omitted from the sample, so actives are more common in it than they were. A number with no mark means an inactive call.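 The calls were made as follows: active = inhibition above the mean inhibition across every tested compound plus 3 SD (cut at about 22% in these data); inactive = the rest.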
# Biological target: Perilipin-5 (Homo sapiens) + 1-acylglycerol-3-phosphate O-acyltransferase ABHD5 (Homo sapiens) (UniProt Q00G26+Q8WTS1)
# Sequence (Q00G26 whole entry, looked up): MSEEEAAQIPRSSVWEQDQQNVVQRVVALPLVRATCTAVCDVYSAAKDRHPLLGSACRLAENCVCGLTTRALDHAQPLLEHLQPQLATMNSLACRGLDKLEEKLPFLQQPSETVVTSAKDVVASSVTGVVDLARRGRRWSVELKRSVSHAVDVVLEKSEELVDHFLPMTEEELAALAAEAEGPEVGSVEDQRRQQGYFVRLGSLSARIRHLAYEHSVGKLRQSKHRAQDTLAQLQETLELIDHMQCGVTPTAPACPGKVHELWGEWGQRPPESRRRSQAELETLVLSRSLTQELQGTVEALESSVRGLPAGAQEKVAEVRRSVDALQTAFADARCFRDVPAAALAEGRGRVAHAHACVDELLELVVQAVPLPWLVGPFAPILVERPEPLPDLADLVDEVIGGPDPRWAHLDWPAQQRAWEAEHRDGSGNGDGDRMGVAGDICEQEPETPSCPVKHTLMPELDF
# Sequence (Q8WTS1 whole entry, looked up): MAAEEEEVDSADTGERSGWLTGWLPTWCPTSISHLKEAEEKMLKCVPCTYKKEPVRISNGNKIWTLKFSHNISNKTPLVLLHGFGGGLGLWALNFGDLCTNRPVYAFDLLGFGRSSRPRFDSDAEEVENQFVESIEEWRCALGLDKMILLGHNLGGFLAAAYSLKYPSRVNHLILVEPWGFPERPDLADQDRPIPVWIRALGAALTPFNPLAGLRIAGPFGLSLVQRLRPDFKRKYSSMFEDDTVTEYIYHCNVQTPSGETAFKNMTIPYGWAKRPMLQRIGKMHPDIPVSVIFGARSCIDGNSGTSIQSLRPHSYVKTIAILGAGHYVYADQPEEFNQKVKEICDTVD
# Assay: ABHD5-PLIN5 interaction inhibitors, primary screen, cell lysate, split luciferase complementation, luminescence (AID 602281);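 also: 0% = DMSO only wells and the 100% control is not disclosed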
# Conditions: Split G. princeps luciferase complementation, 4 h, at 4 µM, hits give high values
row,Structure (SMILES),inhibition
1,COC(=O)CCCC1=CC2=C(c3ccccc3)C(=O)C(C)(OC(=O)C3CCCC3)C(=O)C2=CN1c1ccc(OC)cc1 (centres undefined),3.52%
2,COc1ccc(NC(=O)C(c2ccncc2)n2c(=O)c(-c3cc4ccccc4[nH]3)nc3ccccc32)cc1 (centres undefined),-4.13%
3,CCCCOC(=O)CNc1nnc(SCC(=O)OCC)[nH]c1=O,55.4% (active)
4,CCc1ccc(OC2(C)CCN(CCOc3ccc(C)cc3)C2)cc1 (centres undefined),-1.92%
5,COc1ccc(C2NC(=S)NC3=C2CCc2ccccc23)cc1OC (centres undefined),-20.7%
6,CC1(C(=O)NCc2ccc3c(c2)OCO3)CCN1C(=O)Cc1cccc2ccccc12 (centres undefined),0.84%
7,O=C(Nc1ccc(F)cc1)C(CCc1ccccc1)N1CCN(CC(=O)N2CCCC2)CC1 (centres undefined),-3.25%
8,COc1ccc(CN2CCN(Cc3cn(C)nc3-c3ccccc3)CC2CCO)c(C)c1C (centres undefined),8.28%
9,Cc1cccc(NC(=O)c2ccc3nsnc3c2)c1C,122% (active)
10,Cc1ccccc1CN1C[C@@H]2C[C@@H](c3ccc4nsnc4c3)N3CCC[C@@]23C1=O,0.89%
11,COC(=O)c1c(C)oc2ccc(N(C(=O)Oc3ccccc3)S(=O)(=O)c3ccccc3)cc12,-1.45%
12,CC(=O)c1c(C)[nH]c(C(=O)COc2ccc3c(C)cc(=O)oc3c2)c1C,-4.41%
13,OC(c1ccccc1)(c1ccccc1)C1CCN(CCCOc2ccccc2)CC1,4.12%
14,NC(=O)COc1ccc(C23CC4CC(CC(C4)C2)C3)cc1,-7.75%
15,Cc1cc(O)ccc1-c1cc(C(=O)NCc2cc(C(F)(F)F)cc(C(F)(F)F)c2)[nH]n1,-13.6%
16,CC1(Oc2ccccc2-c2ccno2)CCN(Cc2ccc(-c3ccccc3)o2)C1 (centres undefined),24.9% (active)
17,COc1ccc(CCNC(=O)c2nnc(CS(=O)(=O)c3ccccc3)o2)cc1OC,23.8% (active)
18,Cc1ccsc1C(=O)NC1CCCCC1C (centres undefined),4.79%
19,COc1ccc([N+](=O)[O-])cc1N(CC(=O)Nc1ccccc1C(=O)N1CCOCC1)S(C)(=O)=O,-1.59%
20,COc1ccc(C2=NO[C@@H]3C(=O)N(Cc4ccccc4)C(=O)[C@H]23)cc1OC,3.37%
21,COc1ccccc1CN(C)c1nnnn1-c1ccccc1,-3.16%
22,O=C(Cn1nc(C(=O)O)c2ccccc2c1=O)Nc1ccc(F)cc1,4.56%
23,Cc1nc(-c2ccccc2)sc1-c1nc(-c2ccccc2)ncc1S(=O)(=O)c1ccccc1,2.52%

row,Structure (SMILES),inhibition
1,O=C(COC(=O)c1cnccn1)Nc1cccc2ccccc12,-5.15%
2,CN(C)CCNC(=O)C(C(=O)c1ccccc1)n1ccccc1=O (centres undefined),-4.39%
3,Fc1ccc(CNCc2ccc(Br)cc2)cc1,3.28%
4,COc1ccc(-c2cc3n(n2)CCc2nc4ccccc4n2-3)cc1,5.6%
5,CCN(C(=O)CSc1nc(N)cc(=O)[nH]1)C1CCS(=O)(=O)C1 (centres undefined),-2.61%
6,Cc1nc(-c2ccccc2)sc1C(=O)/C=C/c1ccccc1,36% (active)
7,CC1CCCN(CCCNC(=O)CN2C(=O)COc3ccc(S(=O)(=O)N4CCOCC4)cc32)C1 (centres undefined),-1.77%
8,CCC(C(=O)NC(C)(C)C)n1c(-c2ccccc2)nc2ccccc21 (centres undefined),9.54%
9,O=C(NNS(=O)(=O)c1ccc(F)cc1)c1cnccn1,-1.88%
10,COc1cccc2cc(C(C)N(CCCN3CCOCC3)C(=O)Nc3ccc(Cl)cc3)oc12 (centres undefined),7.7%
11,Cc1ccc(NC(=O)c2ccc(Cl)nc2)cc1S(=O)(=O)N1CCOCC1,-3.8%
12,CN(CC1CCCN(CCc2cccc(C(F)(F)F)c2)C1)C(=O)c1ccc2nc[nH]c2c1 (centres undefined),-0.06%
13,Cc1cccc(C)c1NC(=O)C(Cl)C(=O)c1ccccc1 (centres undefined),38.3% (active)
14,CC(/C=C/c1ccccc1)=N\NC(=O)C1CC1(C)c1ccccc1 (centres undefined),-4.04%
15,COC(=O)[C@@]1(Cc2ccc(F)cc2)[C@H]2c3cc(C(=O)N4CCCC4)n(Cc4ccc(OC(F)(F)F)cc4)c3C[C@H]2CN1C(=O)c1ccccc1,22.3% (active)
16,CN(CC(=O)Nc1ccc(F)cc1)CC(=O)Nc1ccc(Cl)c(S(=O)(=O)N2CCOCC2)c1,5.71%
17,Cc1cccc(CN2CCN(C3CN(Cc4cn(Cc5ccccc5F)nn4)S(=O)(=O)C3)CC2)c1 (centres undefined),5.46%
18,CC(=O)N1CSCC1C(=O)O (centres undefined),3.52%
19,COc1ccccc1C(=O)Nc1nc2nc(-c3ccccc3)cc(=O)n2[nH]1,-1.37%
20,COC(=O)C1=C(C)NC2=C(C(=O)c3ccccc32)C1c1ccc(-c2ccc(C(=O)O)cc2)o1 (centres undefined),17.7%
21,O=C(Nc1cccc(Cl)c1Cl)c1ccccc1NC(=O)C1CC=CCC1C(=O)O (centres undefined),-5.77%
22,Cc1ccc(S(=O)(=O)N(C)C)cc1NC(=O)c1ccccc1Br,-0.6%
23,CCc1nc(C)cn1S(=O)(=O)c1cc([N+](=O)[O-])ccc1Cl,4.39%

row,Structure (SMILES),inhibition
1,Brc1ccc(-c2nn[nH]n2)cc1,-0.33%
2,c1ccc(-c2c[nH]c(-c3ccccc3)c2)cc1,-5.36%
3,Cc1ccc2[nH]c(=O)c(CC=C(Cl)Cl)c(C)c2c1,1.26%
4,O=C(NCCS(=O)(=O)NCc1ccc(Cl)cc1)c1ccccc1,-6.46%
5,CCCn1c(SCC(=O)Nc2c(C)cccc2C)nnc1C(C)C,5.88%
6,Cc1ccccc1/C=C\c1nc(O)c([N+](=O)[O-])c(=O)[nH]1,15.6%
7,Cc1ccn(C(CC(=O)c2ccc(Br)cc2)C(=O)O)n1 (centres undefined),33.3% (active)
8,COC(=O)[C@@H]1CCCN1C(=O)c1cc(COc2cccc3cccnc23)on1,-0.57%
9,N#C/C(=C(\O)C(F)(F)F)c1nnc2n1CCCCC2,4.79%
10,CC(Sc1nncs1)C(=O)NCc1ccc2c(c1)OCO2 (centres undefined),-10.2%
11,CCc1ccccc1NC(=O)/C(=C/c1ccccc1)c1ccccc1,-13.9%
12,Cc1ccc(CN2C(=O)CCC2C(=O)NCCCN2CCCCC2C)cc1 (centres undefined),1.42%
13,CC(=O)Nc1ccc(C=CC(=O)c2ccc([N+](=O)[O-])cc2)cc1,27.1% (active)
14,O=C(N/N=C/C=C/c1ccco1)c1cccs1,36.5% (active)
15,COc1ccc(-c2nnc3n2CCCCC3)cc1,2.02%
16,CCN(CCCNC(=O)c1ccc2c(c1)NC(=O)CN2C)c1cccc(C)c1,76.6% (active)
17,C#CCOCCOCCOCCNc1nc(N2CCN(C(=O)CCCCCCCCCCNC(=O)Cn3cc(CCCCCN)nn3)CC2)nc(N2CCN(C(=O)CCCCCCCCCCNC(=O)[C@H](CO)n3cc(CCCSC)nn3)CC2)n1,44% (active)
18,COc1ccc(/C(O)=C2/C(=O)C(=O)N(c3nc(C)c(C)s3)C2c2ccco2)cc1 (centres undefined),6.99%
19,COCCNC(=O)CN(Cc1ccco1)C(=O)CCC(=O)Nc1nccs1,7.43%
20,COc1ccc(N/C=C(\C2OC(=O)c3ccccc32)[N+](=O)[O-])cc1 (centres undefined),42.9% (active)
21,O=C(NNC(=O)c1ccc(Cl)cc1Cl)c1cccs1,3.54%
22,Cc1[nH]c(=O)c(C(=O)/C=C/c2ccccc2)c2c1CCCC2,32.6% (active)
23,CCn1c(SCC(=O)Nc2cc(C)ccc2C)nnc1-c1cnccn1,7.43%

row,Structure (SMILES),inhibition
1,Cc1cc(C)n(CC(O)COc2ccc(C(C)(C)C)cc2)n1 (centres undefined),-1.93%
2,O=C(NCCN1CCN(C(=O)c2cccc([N+](=O)[O-])c2)CC1)C(=O)NCc1ccc(Cl)cc1,12.1%
3,Cn1c(CCC(=O)OCC(=O)NCc2ccccc2Cl)nc(=O)c2ccccc21,2.53%
4,COC(=O)[C@@]12C[C@@H](CC(=O)N3CCC(c4ccccc4)CC3)C(=O)N(Cc3ccccc3)C1=CCC(C)(C)C2,4.36%
5,Cc1cc2nc(-c3ccco3)c(Cc3cccc(F)c3)n2c(C)c1Br,23.1% (active)
6,O=S(=O)(Nc1nccs1)c1ccc2c(c1)OCCO2,-5.22%
7,c1ccc(-n2cccc2)c(N2CCCCC2)c1,-0.7%
8,CC(=O)NC1=NN(C(C)=O)C(C)(CCS(=O)(=O)c2ccc(Cl)c(Cl)c2)S1 (centres undefined),2.36%
9,O=C(Cn1c(=O)n(Cc2ccco2)c(=O)c2ccccc21)NCC1CCCO1 (centres undefined),-2.17%
10,CCCCCCCCCCCCCCCC(=O)OC/C=C(C)/C=C/C=C(C)/C=C/C1=C(C)CCCC1(C)C,-4.62%
11,CSc1ccccc1OCc1cc(C(=O)N2C[C@H]3CC[C@H]2C3)no1,-0.37%
12,COc1ccccc1C(=O)NCC(=O)OCC(=O)NNC(=O)c1ccc(Br)cc1,-4.52%
13,Fc1ccc(N2N=C(c3cccs3)CC2c2ccco2)c(F)c1 (centres undefined),-11.2%
14,CC(C)(O)C#Cc1ccc(CN2CCC(CO)(CCc3ccccc3)CC2)cc1,-5.13%
15,O=C(CSc1nnc(-c2cccnc2)n1Cc1ccco1)c1ccc(Cl)cc1,22.5% (active)
16,Nn1c(SCc2ccccc2)nnc1C1CCCCC1,7.84%
17,CC1Cc2ccccc2N1CC(=O)Nc1ccc(S(N)(=O)=O)cc1 (centres undefined),26.1% (active)
18,Cc1c(CCO)sc[n+]1CC(=O)OC12CC3CC(CC(C3)C1)C2,-1.3%
19,Cn1c2c(c(=O)n(C)c1=O)C(c1cccc(F)c1)C(C#N)=C(N)O2 (centres undefined),12.7%
20,CC1(C(=O)NS(=O)(=O)c2ccc(C#N)cc2)CCN1C(=O)c1ccc(C2CCCCC2)cc1 (centres undefined),-0.02%
